Results published in PubChem BioAssay (NCATS).
A number with no mark means an inactive call. Records with an inconclusive call do not appear. Calls of active or inactive are those of the source. Unless noted, the call rests on the fitted dose curve; in most records, active means well fitted curve in either direction with a large enough effect (not every such curve was filed as active); inconclusive means small, poorly fitted or top-dose-only effect, or another doubt; inactive means flat fitted curve, though single readings scatter.

How the values were obtained:
[1] = target: Lysosomal acid glucosylceramidase (Homo sapiens) (UniProt P04062); assay: Glucocerebrosidase-p2 (AID 348; in the data active means potency below about 10 µM; further: potency means the concentration at half of the fitted maximal effect); conditions: purified GBA, blue fluorogenic substrate, 40 min
Outline: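 Compounds titrated from 0.6 nM upwards against 0.2 nM enzyme in pH 5.9 citric acid/KH2PO4, taurocholate, tween-20; blue fluorogenic substrate 80 uM, 40 min room temperature, stopped and read Ex 365/Em 440 for AC50.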

[2] = AP1 Signaling Pathway (AID 357); conditions: ME-180 AP-1-bla reporter, EGF-induced, beta-lactamase ratio, 5 h; at 7.69 µM (top of the series) unless noted;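 further: ME-180 reporter cells stimulated with EGF at its EC50 level; on the % scale 0 is the no-effect control and ±100 the full control effect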
Outline: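 Cells are seeded overnight, exposed to compound titrations and an EC50 level of EGF for 5 hours at 37 °C, then loaded with CCF4 dye for 2.5 hours. Beta-lactamase activity under the AP-1 element is read as a blue/green ratio.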

[3] = target: Cytochrome P450 1A2 (Homo sapiens) (UniProt P05177); assay: p450-cyp1a2 (AID 410; calls by dose curve; further: potency means the concentration at half of the fitted maximal effect;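 on activity change, negative = inhibition: -100% = full effect of reference inhibitor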); conditions: recombinant CYP1A2, luciferin-ME demethylation, luminescence; series mostly up to 11.4 µM
Outline: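 Inhibition was calculated relative to 57 uM furafylline (full inhibition). The reaction used human CYP1A2 at 20nM with Luciferin-ME at its Km, 100uM, driven by an NADPH-regenerating system for 60 min at room temperature.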

[4] = Stat Signaling Pathway (AID 446); conditions: ME-180 SIE beta-lactamase reporter, IL-6 stimulated, 5 h; at 7.69 µM (top of the series) unless noted;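 further: ME-180 cervical cancer cells given 40 pM IL-6 alongside compound; SIE-controlled beta-lactamase reporter measured as 460/530 nm FRET emission ratio; on the % scale 0 is the no-effect control and ±100 the full control effect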
Outline: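 Reporter line: ME-180 cervical carcinoma, SIE-beta-lactamase. Treatment: compound with 40 pM IL-6, 5 hrs, 37 C, in low-serum OPTI-MEM with 10 mM HEPES pH 7.3. Detection: 460/530 nm fluorescence.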

[5] = target: Glucocorticoid receptor (Homo sapiens) (UniProt P04150); assay: GR-GFP Redistribution (AID 450;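 active means compounds whose dose series gives a full or clear partial fitted curve of increased nuclear translocation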; further: potency means the concentration at half of the fitted maximal effect); conditions: U2OS GR-GFP nuclear translocation, laser cytometry, 2 h
[6] = target: Glucocorticoid receptor (Homo sapiens) (UniProt P04150); assay: GR-EFC Redistribution (AID 451; calls by dose curve; further: potency means the concentration at half of the fitted maximal effect); conditions: CHO-K1 GR-EFC translocation, beta-gal luminescence, 2 h
Outline: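 Translocation of GR-ED fusion to nuclear EA restores b-gal, read by luminescence after 1 h room-temperature detection. Engineered CHO-K1 biosensor cells, 1,000/well, exposed 2 h at 37 C to titrations up to 46 uM final.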

[7] = target: Mitogen-activated protein kinase 10 (Mus musculus) (UniProt Q61831); assay: JNK3 AlphaScreen Assay (AID 530); conditions: JNK3 lysate, c-Jun phosphorylation; series mostly up to 11.4 µM;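 further: kinase came from lysate of stimulated human HepG2 cells; signal reports phosphorylation of biotinylated GST-cJun 1-79 at Ser73 with 10 µM ATP; on the % scale 0 is the no-effect control and ±100 the full control effect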
Outline: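 Room-temperature AlphaScreen kinase assay; pre-activated HepG2 lysate as JNK3 source, biotin-GST-cJun(1-79) substrate, 10 uM ATP, compound 15 min preincubation.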

[8] = target: 3',5'-cyclic-AMP phosphodiesterase 4B (Homo sapiens) (UniProt Q07343); assay: qHTS Assay for Inhibitors of PDE-IV (AID 607; active means well fitted activation curve with a large enough effect in the main read-out, with a control signal flat, not every such curve was filed as active; further: % of control where 0% means no effect); conditions: HEK293 ACTOne CNG channel cells, membrane potential fluorescence; series mostly up to 22.9 µM
Outline: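 Cell-based read-out of cAMP via a modified cyclic nucleotide-gated channel and membrane potential dye (535/590 nm) in HEK293 cells expressing PDE4 endogenously. Compounds tested up to 22.9 uM final; 100 uM RO 20-1724 reference.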

[9] = target: Cytochrome P450 2C19 (Homo sapiens) (UniProt P33261); assay: qHTS Assay for Inhibitors and Substrates of Cytochrome P450 2C19 (AID 899; active means well fitted inhibition curve with a large enough effect; further: nearly all actives have a fitted effect of over 60% in size; further: potency means the concentration at half of the fitted maximal effect; on activity, negative = inhibition: on the % scale 0 is the no-effect control and ±100 the full control effect); conditions: recombinant CYP2C19, luciferin-H EGE luminescence; series mostly up to 11.4 µM
Outline: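 5nM enzyme + 10uM Luciferin-H EGE (=KM), 50mM KPO4; cpd pin-transferred, 10 min 37C; NADPH regen, 60 min 37C; stopped w/ luciferin detection reagent, 20 min; luminescence. Normalized to 57uM ketoconazole (AC100).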

[10] = qHTS Assay for Identification of Small Molecule Agonists for Hypoxia Response Element Signaling Pathway (AID 914; active means well fitted activation curve with a large enough effect in the signal ratio, with a control signal flat, not every such curve was filed as active; the % refers to the signal ratio; further: % of control where 0% means no effect); conditions: ME-180 (cervical carcinoma) HRE-bla reporter, beta-lactamase ratio, CoCl2, 17 h; activation: hits give high values
Outline: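 AC50 values come from titration-series %Activity, taken as the 460/530nm ratio of CCF4 fluorescence (excitation 405nm). CellSensor HRE-bla ME-180 cells were treated 17 hours at 37 C with compound plus an EC50 level of CoCl2.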

[11] = target: Cytochrome P450 2D6 (Homo sapiens) (UniProt P10635); assay: qHTS Assay for Inhibitors and Substrates of Cytochrome P450 2D6 (AID 891; active means well fitted inhibition curve with a large enough effect; further: nearly all actives have a fitted effect of over 60% in size; further: potency means the concentration at half of the fitted maximal effect); conditions: recombinant CYP2D6, luciferin-ME EGE luminescence; series mostly up to 11.4 µM
Outline: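 Human CYP2D6 (5 nM) with 30 uM Luciferin-ME EGE (at Km) in 100 mM KPO4, compound preincubated 10 min, then NADPH regeneration system for 60 min at room temperature. Luciferin read by luminescence; normalized to 1.43 uM quinidine.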

Sequence of Cytochrome P450 2D6 (Homo sapiens) (P10635 whole entry, looked up): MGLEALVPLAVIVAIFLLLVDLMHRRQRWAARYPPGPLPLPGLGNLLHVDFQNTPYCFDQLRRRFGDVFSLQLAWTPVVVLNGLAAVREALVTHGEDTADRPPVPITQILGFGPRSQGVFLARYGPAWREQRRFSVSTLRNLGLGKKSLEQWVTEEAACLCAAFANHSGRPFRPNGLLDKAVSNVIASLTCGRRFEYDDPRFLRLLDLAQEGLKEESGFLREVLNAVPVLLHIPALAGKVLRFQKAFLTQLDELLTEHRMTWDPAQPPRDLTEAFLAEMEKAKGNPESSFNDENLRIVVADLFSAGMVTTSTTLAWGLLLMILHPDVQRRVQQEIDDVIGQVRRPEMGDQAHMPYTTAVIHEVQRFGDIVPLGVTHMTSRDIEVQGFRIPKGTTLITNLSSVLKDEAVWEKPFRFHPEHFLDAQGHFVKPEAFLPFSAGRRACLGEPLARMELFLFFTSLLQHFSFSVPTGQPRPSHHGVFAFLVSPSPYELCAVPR
Sequence of Cytochrome P450 1A2 (Homo sapiens) (P05177 whole entry, looked up): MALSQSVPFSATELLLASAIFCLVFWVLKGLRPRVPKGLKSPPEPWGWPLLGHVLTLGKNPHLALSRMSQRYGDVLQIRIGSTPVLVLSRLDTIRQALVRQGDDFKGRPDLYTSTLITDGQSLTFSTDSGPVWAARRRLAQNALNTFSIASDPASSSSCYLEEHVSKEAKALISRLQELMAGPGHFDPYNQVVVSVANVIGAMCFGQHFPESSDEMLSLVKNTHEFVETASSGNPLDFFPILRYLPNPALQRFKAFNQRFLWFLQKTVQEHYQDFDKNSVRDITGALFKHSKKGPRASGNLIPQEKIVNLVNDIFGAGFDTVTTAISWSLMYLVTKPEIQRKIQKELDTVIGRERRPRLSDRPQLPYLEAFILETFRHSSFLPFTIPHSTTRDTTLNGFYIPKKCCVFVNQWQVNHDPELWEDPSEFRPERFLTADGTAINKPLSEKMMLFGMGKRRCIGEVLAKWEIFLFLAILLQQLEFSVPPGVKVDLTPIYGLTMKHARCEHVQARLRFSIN
Sequence of Cytochrome P450 2C19 (Homo sapiens) (P33261 whole entry, looked up): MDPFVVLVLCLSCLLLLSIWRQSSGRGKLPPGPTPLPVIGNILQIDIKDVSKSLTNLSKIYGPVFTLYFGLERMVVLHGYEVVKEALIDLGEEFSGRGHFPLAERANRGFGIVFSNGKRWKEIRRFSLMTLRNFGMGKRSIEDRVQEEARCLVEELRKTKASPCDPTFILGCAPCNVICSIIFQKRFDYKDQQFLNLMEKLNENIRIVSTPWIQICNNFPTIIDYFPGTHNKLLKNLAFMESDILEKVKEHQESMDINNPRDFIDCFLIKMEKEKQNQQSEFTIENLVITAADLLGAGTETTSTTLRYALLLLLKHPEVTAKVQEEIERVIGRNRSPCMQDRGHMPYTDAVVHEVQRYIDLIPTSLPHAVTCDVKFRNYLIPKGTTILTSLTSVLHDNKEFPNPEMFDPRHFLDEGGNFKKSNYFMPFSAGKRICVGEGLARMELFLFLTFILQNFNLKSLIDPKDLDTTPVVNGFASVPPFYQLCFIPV
Sequence of Glucocorticoid receptor (Homo sapiens) (P04150 whole entry, looked up, the tested form may be a part): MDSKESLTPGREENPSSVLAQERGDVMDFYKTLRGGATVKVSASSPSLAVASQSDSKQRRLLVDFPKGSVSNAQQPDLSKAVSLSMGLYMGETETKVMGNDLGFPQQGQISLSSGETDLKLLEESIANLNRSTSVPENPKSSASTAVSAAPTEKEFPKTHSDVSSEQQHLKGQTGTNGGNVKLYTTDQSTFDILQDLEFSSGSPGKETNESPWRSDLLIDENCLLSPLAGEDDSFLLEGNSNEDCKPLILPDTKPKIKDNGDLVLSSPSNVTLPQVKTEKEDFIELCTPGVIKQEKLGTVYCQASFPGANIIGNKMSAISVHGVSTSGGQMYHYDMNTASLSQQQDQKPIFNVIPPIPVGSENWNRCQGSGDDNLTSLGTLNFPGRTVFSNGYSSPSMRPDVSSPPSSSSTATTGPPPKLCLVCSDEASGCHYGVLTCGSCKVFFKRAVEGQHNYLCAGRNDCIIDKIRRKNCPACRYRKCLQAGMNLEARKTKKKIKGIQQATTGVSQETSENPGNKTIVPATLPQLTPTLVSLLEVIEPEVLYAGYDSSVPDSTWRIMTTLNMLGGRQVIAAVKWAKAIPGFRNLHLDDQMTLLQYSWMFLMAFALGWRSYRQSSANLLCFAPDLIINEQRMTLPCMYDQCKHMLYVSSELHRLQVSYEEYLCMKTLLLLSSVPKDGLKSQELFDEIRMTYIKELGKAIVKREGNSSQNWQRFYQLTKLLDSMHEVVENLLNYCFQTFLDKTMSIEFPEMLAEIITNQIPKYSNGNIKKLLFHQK
Sequence of Lysosomal acid glucosylceramidase (Homo sapiens) (P04062 whole entry, looked up): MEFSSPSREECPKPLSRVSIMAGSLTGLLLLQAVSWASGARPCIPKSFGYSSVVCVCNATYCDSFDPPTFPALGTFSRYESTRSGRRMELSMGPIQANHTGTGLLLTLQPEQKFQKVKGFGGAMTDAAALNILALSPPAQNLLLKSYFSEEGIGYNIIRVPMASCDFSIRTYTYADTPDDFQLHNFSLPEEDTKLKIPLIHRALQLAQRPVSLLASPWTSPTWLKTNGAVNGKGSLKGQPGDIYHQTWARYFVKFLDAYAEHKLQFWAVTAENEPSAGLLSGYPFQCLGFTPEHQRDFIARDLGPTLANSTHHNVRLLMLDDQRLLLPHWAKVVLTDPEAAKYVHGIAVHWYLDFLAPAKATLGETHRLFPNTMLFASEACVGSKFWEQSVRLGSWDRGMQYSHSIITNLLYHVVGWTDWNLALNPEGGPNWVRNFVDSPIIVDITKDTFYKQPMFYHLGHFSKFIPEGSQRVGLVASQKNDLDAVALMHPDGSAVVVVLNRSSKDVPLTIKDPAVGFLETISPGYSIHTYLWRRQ
Sequence of 3',5'-cyclic-AMP phosphodiesterase 4B (Homo sapiens) (Q07343 whole entry, looked up): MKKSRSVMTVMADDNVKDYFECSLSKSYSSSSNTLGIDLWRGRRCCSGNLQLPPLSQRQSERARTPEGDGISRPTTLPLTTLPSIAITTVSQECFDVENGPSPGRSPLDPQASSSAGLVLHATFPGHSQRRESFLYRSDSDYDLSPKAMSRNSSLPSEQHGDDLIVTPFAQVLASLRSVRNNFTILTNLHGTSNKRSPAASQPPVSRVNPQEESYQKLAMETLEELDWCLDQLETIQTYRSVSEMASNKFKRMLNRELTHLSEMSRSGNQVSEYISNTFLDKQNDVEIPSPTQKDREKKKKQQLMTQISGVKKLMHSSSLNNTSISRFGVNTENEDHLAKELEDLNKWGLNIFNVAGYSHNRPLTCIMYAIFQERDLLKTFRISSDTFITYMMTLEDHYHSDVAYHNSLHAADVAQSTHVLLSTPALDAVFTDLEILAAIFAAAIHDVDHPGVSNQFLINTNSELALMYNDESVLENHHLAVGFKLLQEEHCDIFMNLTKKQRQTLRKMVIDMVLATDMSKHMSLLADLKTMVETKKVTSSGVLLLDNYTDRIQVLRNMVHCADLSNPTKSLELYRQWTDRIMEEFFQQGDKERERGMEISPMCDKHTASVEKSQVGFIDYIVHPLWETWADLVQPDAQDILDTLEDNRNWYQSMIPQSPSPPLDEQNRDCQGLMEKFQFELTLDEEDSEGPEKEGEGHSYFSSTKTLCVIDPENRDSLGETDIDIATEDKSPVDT

Compound | Potency [1] [µM] | activity change, negative = inhibition [2] [%] | Potency [3] | activity, negative = inhibition [4] [%] | Potency [5] [µM] | Potency [6] [µM] | Potency [7] | Potency [8] | Potency [9] | activation [10] [%] | Potency [11] | activity change, negative = inhibition [3]
Cc1[nH]n(-c2ccc(S(=O)(=O)O)cc2)c(=O)c1N=Nc1ccccc1 | > 11.4 | -16.3 | inactive | -16.2 | > 46 | > 9.22 | inactive | inactive | inactive | 27.8 | – | –
O=[N+]([O-])c1ccc(C2=Nn3c(nnc3-c3ccc(Cl)cc3)SC2)o1 | > 11.4 | 22.7 | 0.158 µM (active) | -6.24 | > 46 | > 9.22 | inactive | inactive | 2.51 µM (active) | – | – | –
CN(C)CCNc1nc2c(c(=O)n(C)c(=O)n2C)n1C | > 11.4 | -7.15 | inactive | 9.47 | > 46 | > 9.22 | inactive | inactive | – | – | inactive | –
Clc1ccc2c(c1)N(CCCN1CCCC13CCCCC3)c1ccccc1S2 | > 11.4 | 19 | – | 11.1 | > 46 | > 9.22 | inactive | inactive | – | – | 0.0079 µM (active) | -6.2% [at 2.29 µM]
N/N=C1/c2ccccc2N[C@H]1OC(=O)Nc1ccccc1 | > 11.4 | -4.61 | 0.501 µM (active) | -9.98 | > 46 | > 9.22 | inactive | inactive | – | – | 3.16 µM (active) | –
CC1(C)N=C(N)N=C(N)N1c1cccc(CSc2ccccc2)c1 | > 11.4 | -4.06 | – | 2.13 | > 46 | > 9.22 | inactive | inactive | – | – | 0.251 µM (active) | -17.2% [at 2.29 µM]
CC(=O)O[C@H]1CC[C@@]2(C)C(=CC[C@@H]3[C@H]4CC[C@@H]([C@H](C)C(=O)O)[C@]4(C)CC[C@H]32)C1 | > 11.4 | -2.09 | 3.16 µM (active) | 9.87 | > 46 | > 9.22 | inactive | inactive | – | 1.23 | – | –
CC1(C)N=C(N)N=C(N)N1CCCCc1ccccc1 | > 11.4 | 7.1 | – | 0.495 | > 46 | > 9.22 | inactive | inactive | – | – | 3.16 µM (active) | -4.3% [at 2.29 µM]
Clc1ccc2c(NCCNC3CCCCC3)ccnc2c1 | > 11.4 | 5.59 | – | 3.49 | > 46 | > 9.22 | inactive | inactive | – | – | 3.16 µM (active) | -10.2% [at 2.29 µM]
CCCC1c2c(ccc3ccccc23)Oc2ccc3ccccc3c21 | > 11.4 | 11 | 0.631 µM (active) | 10.6 | > 46 | > 9.22 | inactive | inactive | 0.631 µM (active) | – | – | –
CN(C)CCCc1c2ccccc2nc2ccc(Cl)cc12 | > 11.4 | 14.2 | 3.98 µM (active) | 18.2 | > 46 | > 9.22 | inactive | inactive | – | – | 1.58 µM (active) | –
S=C(Nc1ccc2cn[nH]c2c1)Nc1ccc2cn[nH]c2c1 | > 11.4 | -15 | 0.126 µM (active) | 1.71 | > 46 | > 9.22 | inactive | inactive | – | – | 2 µM (active) | –
O=S(=O)(O)CCCc1cccc2ccccc12 | > 11.4 | 3.46 | – | 1.1 | > 46 | > 9.22 | inactive | inactive | – | -2.01 | – | -16.7% [at 2.29 µM]
O=C(CCN1CCCCC1)N1CCc2c([nH]c3ccccc23)[C@H]1c1cccnc1 | > 11.4 | 4.71 | – | -6.32 | > 46 | > 9.22 | inactive | inactive | inactive | – | – | -19.7% [at 2.29 µM]
CCCn1cnc2c(SCC(=O)O)nc(N)nc21 | > 11.4 | 0.287 | inactive | -4.97 | > 46 | > 9.22 | inactive | inactive | inactive | – | – | –
